Screen size: about 350,000 compounds; about 9,900 (2.8%) were called active. Roughly 15% stayed inconclusive and do not appear here. The list comes from a sample in which actives are over-represented; it also holds similar structures and randomly drawn compounds. Values without a mark were called inactive. Calls follow the shape of the dose curve; as a rule, active = well fitted activation curve with a large enough effect; inconclusive = small, poorly fitted or top-dose-only effect; inactive = no such curve, though single readings can be large or run the other way.
Test: A quantitative high throughput screen for small molecules that induce DNA re-replication in MCF 10a normal breast cells. Also: nearly all actives have a fitted effect of over 50% in size. As to activity, positive = re-replication: % of control where 0% means no effect.
Settings: MCF 10A DNA re-replication, Hoechst nuclear intensity, 48 h; series mostly up to 46.1 µM; activity, positive = re-replication: at the top concentration
Potency is read from the fitted curve at half-maximal effect.

For `CC(=O)Nc1ccc(OCC(=O)NCc2ccc(C)cc2)cc1`, the Potency was 1.16 µM (active).
In the case of `CC(=O)c1sc(N/N=C/c2ccc(C(C)C)cc2)nc1C`, the Potency is reported as 13 µM (active).
With `CCc1ccc2c(c1)C1(NN=C(c3ccccc3)S1)C(=O)N2` (configuration not stated) the Potency was 18.4 µM (active).
For `COc1ccc2sc(-c3ccc(N(C)C)cc3)c(-c3ccc4cc[nH]c4c3)c2c1`, the Potency was 16.4 µM (active).
For `N#CCC(=O)N/N=C/c1cn(Cc2ccc3ccccc3c2)c2ccccc12`, the Potency was 10.3 µM (active).
With `O=c1c2ccccc2nc2n1C1(CCCCC1)Cc1ccccc1-2` the Potency was 18.4 µM (active).
For `CCN(CC)S(=O)(=O)c1ccc(NC(=O)c2cccnc2Cl)c(NC(=O)c2cccnc2Cl)c1`, the Potency was 18.4 µM (active).
For `O=C(Nc1nnc(SCc2c(Cl)cccc2Cl)s1)C1CCCO1` (configuration not stated), the Potency was 11.6 µM (active).
In the case of `O=C(Nc1nnc(SCc2ccc(Cl)cc2Cl)s1)C1COc2ccccc2O1` (configuration not stated), the Potency is reported as 18.4 µM (active).
With `O=C1/C(=C/c2ccc3c(c2)OCO3)CCC/C1=C\c1ccc2c(c1)OCO2` the Potency was 14.6 µM (active).
For `O=C(NCCN1CCOCC1)c1ccc(/C=C2\Sc3ccccc3N(Cc3ccc(F)cc3)C2=O)cc1`, the Potency was 18.4 µM (active).
In the case of `CCN1CCN(CCNC(=O)c2ccc(/C=C3/Sc4ccccc4N(Cc4cccc(C)c4)C3=O)cc2)CC1`, the Potency is reported as 6.51 µM (active).
With `CCC(C)N1C(=O)S/C(=C/c2ccc(Sc3nc4ccccc4[nH]3)o2)C1=O` (configuration not stated) the Potency was 8.2 µM (active).

Compared with `Cc1ccc(CNC(=O)COc2ccc(S(=O)(=O)NC(C)C)cc2)cc1`, `Cc1ccc(CNC(=O)COc2ccc3c(c2)CCC3)cc1` is higher in “activity, positive = re-replication” value: 6.62% for the first, 10.2% for the second.

First: COc1ccccc1-c1nn(Cc2ccccc2)cc1C(=O)N1CCN(c2ncccn2)CC1
Second: O=C(CN1CCCSc2ccccc21)N1CCN(S(=O)(=O)c2ccccc2)CC1
The “activity, positive = re-replication” value of the first is higher: 13.2% for the first, 13.1% for the second.

Going from `COc1ccccc1/C=N/Nc1nc(C)c(C(C)=O)s1` to `CC(=O)c1sc(NC(=O)CCCOc2ccccc2C)nc1C`, the “activity, positive = re-replication” value falls from 5.97% to -8.51%.

Going from `COc1ccc(Cl)cc1NC(=O)COC(=O)c1ccc(Br)o1` to `COc1ccccc1CNC(=O)COC(=O)c1cccs1`, the “activity, positive = re-replication” value falls from 11.8% to -5.75%.

Going from `CCCN(CC1CC1)C(=O)COC(=O)c1ccc(C)cc1O` to `CCOc1cccc2cc(C(=O)OCC(=O)Nc3c(C)cccc3CC)c(=O)oc12`, the “activity, positive = re-replication” value falls from 5.42% to -4.55%.

Going from `Cc1cc(C)n2nc(C(=O)Nc3cccc(S(=O)(=O)N4CCOCC4)c3)nc2n1` to `CN=C(Nc1cccc(S(=O)(=O)N2CCOCC2)c1)c1ccccc1`, the “activity, positive = re-replication” value rises from -16.6% to -0.997%.

Going from `NC(CSC1(c2ccccc2)c2ccccc2-c2ccccc21)C(=O)O` (configuration not stated) to `O=C(CSc1nc2ccccc2[nH]1)Nc1nc(-c2ccccc2)c(-c2ccccc2)o1`, the “activity, positive = re-replication” value falls from 1.81% to 0.359%.

Compared with `COc1ccc(-c2ccc3c(c2)[C@@H]2C[C@H](N(C)S(=O)(=O)c4ccccc4)[C@H]([C@H](C)O)C(=O)N2CC3)cc1`, `COc1ccc2c(c1)c(=Cc1ccc(N(C)C)cc1)c1cc(-c3ccccc3)[n+](C)n12` is lower in “activity, positive = re-replication” value: -0.341% for the first, -16.6% for the second.

First: CC(C)(C)OC(=O)Nc1ccc([C@@H](NC(=O)OC(C)(C)C)C(=O)OC(C)(C)C)cc1
Second: O=C(COC(=O)c1cc[n+]([O-])cc1)Nc1ccc(Cl)c(C(F)(F)F)c1
The “activity, positive = re-replication” value of the first is lower: -5.63% for the first, 23.8% for the second.

Going from `CCc1ccc2c(c1)C(c1ccc([N+](=O)[O-])cc1)=NNC(c1ccccc1)=N2` to `O=C(NOCc1ccccc1)c1cccc([N+](=O)[O-])c1`, the “activity, positive = re-replication” value falls from 1.73% to 1.13%.

First: O=S1(=O)CSCS(=O)(=O)C1
Second: COc1ccc(C(=O)NCc2ccccc2C)cc1S(=O)(=O)NC1CCCC1
The “activity, positive = re-replication” value of the first is higher: -2.53% for the first, -4.4% for the second.

Going from `COc1cc(OC)cc(-c2c(-c3ccc(F)cc3)c3cc(-c4ccc5cc[nH]c5c4)ccc3n2C)c1` to `COc1ccc([C@H]2CC(=O)C=C(c3ccc(OC(F)(F)F)cc3)C2)cc1OC`, the “activity, positive = re-replication” value rises from 3.2% to 6.41%.

Compared with `CC1Sc2ccc(C(=O)NCc3ccccc3Cl)cc2NC1=O` (configuration not stated), `CCOC(=O)N/N=C/c1cn(Cc2ccccc2Cl)c2ccccc12` is higher in “activity, positive = re-replication” value: -4.42% for the first, 3.11% for the second.

Going from `O=c1ccn([C@@H]2O[C@H](CNS(=O)(=O)c3cc4ccccc4s3)[C@@H](O)[C@H]2O)c(=O)[nH]1` to `O=C(COC(=O)COc1ccccc1F)Nc1cccc(S(=O)(=O)N2CCCCC2)c1`, the “activity, positive = re-replication” value falls from -3.12% to -4.89%.

First: Cc1cc(C)c(C=NNc2nc3c([nH]2)c(=O)n(C)c(=O)n3C)c(C)c1
Second: Cc1nn(Cc2ccccc2)c(C)c1C(=O)NCCN1C(=O)S/C(=C\c2ccc(F)cc2)C1=O
The “activity, positive = re-replication” value of the first is lower: -1.32% for the first, 5.89% for the second.

Compared with `N#CCC(=O)N/N=C/c1ccc(SCC(=O)Nc2ccccc2)o1`, `O=C(NCCN1CCOCC1)/C(=C/c1ccc(F)cc1)NC(=O)c1ccccc1` is lower in “activity, positive = re-replication” value: -2.9% for the first, -3.22% for the second.

First: CC1CCCC(NC(=O)c2cc(S(=O)(=O)N3CCCCC3)ccc2Cl)C1C (configuration not stated)
Second: CCOc1ccc(CCNC(=O)COC(=O)C2CCN(S(=O)(=O)c3ccccc3)CC2)cc1OCC
The “activity, positive = re-replication” value of the first is lower: -4.65% for the first, -3.91% for the second.

Compared with `c1cncc(-c2nnc3n2C2(CCCCC2)Cc2ccccc2-3)c1`, `CN(c1ccc2nc3ccccc3c(=O)n2n1)C1CCCCC1` is lower in “activity, positive = re-replication” value: 1.24% for the first, -2.71% for the second.

First: CC(C)C[C@H]1CN([C@@H](CC(C)C)CN2CCC[C@@H]2CN2C(=O)C(=O)NC[C@@H]2Cc2ccccc2)C(=O)C(=O)N1CCc1ccccc1
Second: O=C(NCCCN1CCOCC1)c1ccc2c(c1)N(Cc1cccc(F)c1)C(=O)c1ccccc1S2
The “activity, positive = re-replication” value of the first is higher: 17.4% for the first, -2.53% for the second.

First: CCN(CC)S(=O)(=O)c1ccc(Cl)c(NC(=O)c2ccncc2)c1
Second: O=C(Nc1nnc(SCc2c(Cl)cccc2Cl)s1)c1cccc([N+](=O)[O-])c1
The “activity, positive = re-replication” value of the first is lower: 0.731% for the first, 21% for the second.

Compared with `Cc1cccc(NC(=O)c2cccnc2Cl)n1`, `O=C(Nc1nc(-c2ccncc2)cs1)C1COc2ccccc2O1` (configuration not stated) is higher in “activity, positive = re-replication” value: -3.66% for the first, 3.86% for the second.

Going from `O=C(Nc1nnc(CCc2ccccc2)s1)C1CCCO1` (configuration not stated) to `CCc1nnc(NC(=O)CCCSc2nc3ccccc3[nH]2)s1`, the “activity, positive = re-replication” value rises from -6.69% to 0.183%.

Compared with `O=C(Nc1nc2c(F)cc(F)cc2s1)C1COc2ccccc2O1` (configuration not stated), `O=C(O)/C=C/c1ccc2c(c1)OCCO2` is higher in “activity, positive = re-replication” value: 5% for the first, 13.8% for the second.

Compared with `O=C(N/N=C/c1ccc2c(c1)OCO2)C(=O)N1CCCC1`, `CCN1CCN(CCNC(=O)c2ccc3c(c2)NC(=O)/C(=C\c2ccc(OC)c(OC)c2)S3)CC1` is lower in “activity, positive = re-replication” value: 14.4% for the first, 1.79% for the second.

With `Cn1nnnc1SCC(=O)Nc1sccc1C(N)=O` the “activity, positive = re-replication” value was 0.751%.

Reference: PubChem BioAssay AID624296 (National Center for Advancing Translational Sciences (NCATS), 2012)
